Active and inactive are the calls of the source. Entries that show only a call come without a potency. Unless noted, calls follow the shape of the dose curve; as a rule, active = well fitted curve in the direction sought with a large enough effect in the repeat runs; inconclusive = weak or mixed curves; inactive = no such curve, though single readings can be large; an effect the other way counts as inactive or inconclusive.
Experiments:
[1] = qHTS assay to identify small molecule antagonists of the thyroid receptor (TR) signaling pathway - cell viability counter screen (AID 743064); also: nearly all actives have a fitted effect of over 50% in size
How it was run: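 In-well cytotoxicity read by CellTiter-Fluor (30 min, 37 C) following 23.5 h exposure of GH3 cells bearing a TRE-luciferase sensor. Compounds were added alongside 1 nM (final) T3 to drive TR transactivation.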

[2] = molecular target: Estrogen receptor (Homo sapiens) (UniProt P03372); assay: qHTS assay to identify small molecule antagonists of the estrogen receptor alpha (ER-alpha) signaling pathway (AID 743069; active = well fitted curve in the direction sought with a large enough effect in the signal ratio in the repeat runs, not every such curve was filed as active; inconclusive = weak or mixed curves, or effect the other way; inactive = no such curve, though single readings can be large or run the other way; the % refers to the signal ratio)
How it was run: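 A 17beta-estradiol challenge was applied right after compound transfer to ER-alpha-UAS-bla HEK293 cells previously kept in charcoal-stripped serum. Plates stood 18 hr at 37C and 5% CO2; fluorescence was read following 2 hr FRET substrate loading at room temperature.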

[3] = qHTS assay to identify small molecule antagonists of the estrogen receptor alpha (ER-alpha) signaling pathway - cell viability counter screen (AID 743074; calls by dose curve;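 also: HEK293 cells carrying ER-alpha-UAS-bla reporter stimulated with 17beta-estradiol; nearly all actives have a fitted effect of over 45% in size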)
[4] = molecular target: Estrogen receptor (Homo sapiens) (UniProt P03372); assay: qHTS assay to identify small molecule agonists of the estrogen receptor alpha (ER-alpha) signaling pathway (AID 743075; calls by dose curve;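 also: HEK293 GripTite cells with ER-alpha and UAS-driven beta-lactamase reporter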; also: potency is read from the fitted curve at half-maximal effect)
[5] = molecular target: Estrogen receptor (Homo sapiens) (UniProt P03372); assay: qHTS assay to identify small molecule agonists of the estrogen receptor alpha (ER-alpha) signaling pathway using the BG1 cell line (AID 743079); also: nearly all actives have a fitted effect of over 20% in size; also: potency is read from the fitted curve at half-maximal effect
[6] = qHTS assay to identify small molecule antagonists of the estrogen receptor alpha (ER-alpha) signaling pathway using the BG1 cell line (AID 743080; calls by dose curve;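 also: BG1 cells stimulated with 17beta-estradiol alongside compound; series mostly up to about 70 µM; nearly all actives have a fitted effect of over 25% in size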)
How it was run: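 BG1-Luc-4E2 cells (endogenous full-length ER-alpha, 4xERE luciferase) hormone-starved 5 days in charcoal-stripped FBS, plated 4,000/well for 24 h, then compound plus 17beta-estradiol for 21.5 h at 37 C; ONE-Glo luminescence read.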

[7] = qHTS assay to identify small molecule antagonists of the estrogen receptor alpha (ER-alpha) signaling pathway using the BG1 cell line - cell viability counter screen (AID 743081);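 also: compound given together with 17beta-estradiol as the ER stimulus; series mostly up to about 70 µM; nearly all actives have a fitted effect of over 45% in size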
Aromatase (Homo sapiens) = Aromatase (Homo sapiens) (UniProt P11511); assay: qHTS assay to identify aromatase inhibitors (AID 743083); also: series mostly up to about 70 µM; nearly all actives have a fitted effect of over 55% in size
[8] = qHTS assay to identify aromatase inhibitors - cell viability counter screen (AID 743084);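 also: cells stimulated with testosterone during compound exposure; nearly all actives have a fitted effect of over 55% in size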
[9] = molecular target: Aryl hydrocarbon receptor (Homo sapiens) (UniProt P35869); assay: qHTS assay to identify small molecule that activate the aryl hydrocarbon receptor (AhR) signaling pathway (AID 743085);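 also: HG2L7.5c1 human HepG2 liver cells with stably integrated DRE-driven firefly reporter; series mostly up to about 70 µM; nearly all actives have a fitted effect of over 15% in size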
How it was run: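 Luminescence (ONE-Glo) from a dioxin-responsive-element luciferase reporter in HG2L7.5c1 HepG2 cells after 24 hr compound exposure at 37C; viability measured by CellTiter-Fluor fluorescence beforehand.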

[10] = qHTS assay to identify small molecule that activate the aryl hydrocarbon receptor (AhR) signaling pathway - cell viability counter screen (AID 743086);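 also: HepG2 liver cells carrying the AhR DRE luciferase reporter; series mostly up to about 70 µM; nearly all actives have a fitted effect of over 45% in size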
How it was run: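 HepG2-AhR-luc (HG2L7.5c1) cells, 4000/well, were preincubated 5 h at 37C, exposed to compound in qHTS format for 24 hr at 37C, then given CellTiter-Fluor for 30 min; viability was read as fluorescence in the reporter wells.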

[11] = molecular target: Peroxisome proliferator-activated receptor gamma (Homo sapiens) (UniProt P37231); assay: qHTS assay to identify small molecule agonists of the peroxisome proliferator-activated receptor gamma (PPARg) signaling pathway (AID 743094; active = well fitted activation curve with a large enough effect in the signal ratio in the repeat runs, not every such curve was filed as active; inconclusive = weak or mixed curves, or effect the other way; inactive = no such curve, though single readings can be large or run the other way; the % refers to the signal ratio)
How it was run: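 Agonism was assessed in a beta-lactamase reporter system, HEK293H cells with a stably integrated UAS-bla construct under PPARg control; the 17 h treatment at 37C preceded a 1 h room-temperature FRET substrate read.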

[12] = molecular target: Peroxisome proliferator-activated receptor gamma (Homo sapiens) (UniProt P37231); assay: qHTS assay to identify small molecule antagonists of the peroxisome proliferator-activated receptor gamma (PPARg) signaling pathway (AID 743191; calls by dose curve; also: nearly all actives have a fitted effect of over 30% in size; also: potency is read from the fitted curve at half-maximal effect)
How it was run: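 GeneBLAzer PPARg UAS-bla HEK293H cells carrying a UAS-driven beta-lactamase reporter were plated at 3000 cells/well, preincubated 5 h at 37C, then given compound for 17 h at 37C; LiveBLAzer B/G FRET substrate was read after 1 h at room temperature.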

[13] = qHTS assay to identify small molecule antagonists of the peroxisome proliferator-activated receptor gamma (PPARg) signaling pathway - cell viability counter screen (AID 743194); also: nearly all actives have a fitted effect of over 55% in size
How it was run: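 PPARg-UAS-bla HEK293H cells were plated, rested 5 h at 37 C, then treated with compounds plus rosiglitazone (50 nM final) for 17 h at 37 C; viability was then read by CellTiter-Glo luminescence after 30 min at room temperature.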

[14] = qHTS assay for small molecule agonists of the antioxidant response element (ARE) signaling pathway - cell viability counter screen (AID 743203; calls by dose curve; also: nearly all actives have a fitted effect of over 55% in size)
How it was run: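 ATP content via CellTiter-Glo luminescence served as the viability measure. Cells: ARE-bla HepG2, 2,000 per well. Exposure: 16 hrs, 37C/5% CO2.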

[15] = qHTS assay for small molecule activators of the heat shock response signaling pathway - cell viability counter screen (AID 743209); also: nearly all actives have a fitted effect of over 50% in size
How it was run: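 Compounds dissolved in DMSO were added to overnight-plated HSE-bla HeLa cells and left 5 h at 37 C. Cell viability was quantified by luminescence using CellTiter-Glo.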

[16] = qHTS assay to identify small molecule antagonists of the thyroid receptor (TR) signaling pathway (AID 743065); also: nearly all actives have a fitted effect of over 55% in size; also: potency is read from the fitted curve at half-maximal effect
How it was run: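 GH3.TRE-Luc rat pituitary cells carrying two TR response elements driving luciferase were plated for 4 h, given compound plus 1 nM T3 (final), and incubated 23.5 h at 37 C. ONE-Glo luminescence measured reporter inhibition; CellTiter-Fluor fluorescence tracked cytotoxicity.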

[17] = tested on: thyroid hormone receptor (rat, GH3 cells); assay: qHTS assay to identify small molecule agonists of the thyroid receptor (TR) signaling pathway (AID 743066; calls by dose curve)
[18] = qHTS assay for small molecule agonists of the antioxidant response element (ARE) signaling pathway (AID 743202; active = well fitted activation curve with a large enough effect in the signal ratio in the repeat runs, not every such curve was filed as active; inconclusive = weak or mixed curves, or effect the other way; inactive = no such curve, though single readings can be large or run the other way; the % refers to the signal ratio; also: potency is read from the fitted curve at half-maximal effect)
How it was run: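 Following a 16 h, 37 C exposure of reporter HepG2 cells (ARE-driven beta-lactamase, 2,000 cells/well) to compounds, FRET substrate was applied for 2 h at room temperature and fluorescence intensity recorded.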

[19] = qHTS assay for small molecule activators of the heat shock response signaling pathway (AID 743210; active = well fitted activation curve with a large enough effect in the signal ratio in the repeat runs, with a control signal flat, not every such curve was filed as active; inconclusive = weak or mixed curves; the % refers to the signal ratio; also: series mostly up to about 63 µM)
How it was run: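 Heat shock element–beta-lactamase HeLa reporter cells; qHTS with compounds for 5 h at 37 C; detection by FRET substrate fluorescence after 2.5 h at RT.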

Sequence of Aryl hydrocarbon receptor (Homo sapiens) (P35869 whole entry, looked up): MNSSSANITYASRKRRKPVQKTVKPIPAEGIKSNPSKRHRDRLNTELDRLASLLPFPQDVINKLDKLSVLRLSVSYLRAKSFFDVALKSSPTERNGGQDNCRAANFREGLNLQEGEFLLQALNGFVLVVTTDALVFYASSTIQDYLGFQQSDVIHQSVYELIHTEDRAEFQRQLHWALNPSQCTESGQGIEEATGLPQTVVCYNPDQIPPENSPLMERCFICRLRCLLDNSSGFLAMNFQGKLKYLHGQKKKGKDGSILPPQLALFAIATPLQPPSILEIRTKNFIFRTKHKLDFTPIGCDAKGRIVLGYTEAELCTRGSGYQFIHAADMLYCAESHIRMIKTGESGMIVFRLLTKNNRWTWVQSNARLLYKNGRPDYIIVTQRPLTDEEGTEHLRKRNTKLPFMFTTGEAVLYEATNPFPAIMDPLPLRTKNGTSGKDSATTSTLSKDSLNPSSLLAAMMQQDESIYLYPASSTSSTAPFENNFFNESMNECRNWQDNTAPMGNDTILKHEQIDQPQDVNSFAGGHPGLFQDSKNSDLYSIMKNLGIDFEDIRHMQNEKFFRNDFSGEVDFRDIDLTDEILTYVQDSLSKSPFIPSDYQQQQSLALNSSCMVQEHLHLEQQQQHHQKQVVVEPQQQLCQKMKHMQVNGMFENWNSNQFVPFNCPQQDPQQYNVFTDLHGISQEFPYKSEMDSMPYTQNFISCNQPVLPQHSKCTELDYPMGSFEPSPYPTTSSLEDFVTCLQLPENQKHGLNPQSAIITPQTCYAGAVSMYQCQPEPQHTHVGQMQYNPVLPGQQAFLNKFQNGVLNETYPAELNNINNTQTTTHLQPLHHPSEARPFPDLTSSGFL
Sequence of Estrogen receptor (Homo sapiens) (P03372 whole entry, looked up): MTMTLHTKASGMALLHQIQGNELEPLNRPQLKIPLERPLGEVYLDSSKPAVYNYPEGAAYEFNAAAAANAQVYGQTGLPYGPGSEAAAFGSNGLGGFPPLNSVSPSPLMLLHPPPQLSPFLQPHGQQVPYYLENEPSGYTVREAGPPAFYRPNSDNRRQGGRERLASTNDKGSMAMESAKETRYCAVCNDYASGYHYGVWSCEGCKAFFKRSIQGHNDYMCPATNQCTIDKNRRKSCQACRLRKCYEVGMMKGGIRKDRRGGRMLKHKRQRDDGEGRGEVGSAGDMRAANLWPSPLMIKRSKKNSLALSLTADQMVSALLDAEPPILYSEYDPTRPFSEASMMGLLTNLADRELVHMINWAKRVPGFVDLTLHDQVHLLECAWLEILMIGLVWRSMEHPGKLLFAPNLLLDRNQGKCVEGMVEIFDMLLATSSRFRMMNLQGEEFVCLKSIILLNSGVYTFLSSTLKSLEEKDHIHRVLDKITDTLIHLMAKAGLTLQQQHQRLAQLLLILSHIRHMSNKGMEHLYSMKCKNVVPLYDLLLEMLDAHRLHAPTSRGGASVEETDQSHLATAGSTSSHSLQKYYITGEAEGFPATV
Sequence of Peroxisome proliferator-activated receptor gamma (Homo sapiens) (P37231 whole entry, looked up): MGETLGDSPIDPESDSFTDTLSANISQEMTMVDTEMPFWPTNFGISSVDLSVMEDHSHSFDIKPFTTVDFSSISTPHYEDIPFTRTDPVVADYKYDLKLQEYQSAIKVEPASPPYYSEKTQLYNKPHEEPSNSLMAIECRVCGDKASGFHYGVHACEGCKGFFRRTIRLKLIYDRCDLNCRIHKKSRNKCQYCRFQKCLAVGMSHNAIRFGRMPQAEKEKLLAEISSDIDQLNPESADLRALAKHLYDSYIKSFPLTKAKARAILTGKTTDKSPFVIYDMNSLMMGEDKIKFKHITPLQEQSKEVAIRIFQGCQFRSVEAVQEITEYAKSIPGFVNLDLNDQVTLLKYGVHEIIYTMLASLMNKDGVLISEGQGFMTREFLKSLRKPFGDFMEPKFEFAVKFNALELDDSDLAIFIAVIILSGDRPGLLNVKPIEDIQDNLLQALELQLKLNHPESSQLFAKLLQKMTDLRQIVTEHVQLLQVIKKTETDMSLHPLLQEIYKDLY
Sequence of Aromatase (Homo sapiens) (P11511 whole entry, looked up): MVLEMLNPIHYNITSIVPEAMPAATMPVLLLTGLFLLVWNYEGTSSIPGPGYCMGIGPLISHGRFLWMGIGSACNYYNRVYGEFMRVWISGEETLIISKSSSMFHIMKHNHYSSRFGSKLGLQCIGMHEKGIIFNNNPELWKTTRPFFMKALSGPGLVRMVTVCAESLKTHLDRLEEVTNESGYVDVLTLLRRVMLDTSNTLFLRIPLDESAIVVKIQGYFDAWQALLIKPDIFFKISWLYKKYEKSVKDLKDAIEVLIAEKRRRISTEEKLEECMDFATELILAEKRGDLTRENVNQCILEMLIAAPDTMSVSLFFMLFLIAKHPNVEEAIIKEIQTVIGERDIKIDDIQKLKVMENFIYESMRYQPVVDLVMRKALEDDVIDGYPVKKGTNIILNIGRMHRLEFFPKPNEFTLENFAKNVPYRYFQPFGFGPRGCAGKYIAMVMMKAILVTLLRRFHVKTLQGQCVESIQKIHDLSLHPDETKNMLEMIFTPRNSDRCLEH

Compound | Potency [1] | Potency [2] | outcome [3] | Potency [4] | Potency [5] | Potency [6] | Potency [7] | Potency (Aromatase (Homo sapiens)) | Potency [8] | Potency [9] | Potency [10] | Potency [11] | Potency [12] | Potency [13] | Potency [14] | Potency [15] | Potency [16] | Potency [17] | Potency [18] | outcome [19]
Cc1occc1S | inactive | inactive | inactive | inactive | inactive | inactive | inactive | inactive | inactive | inactive | inactive | inactive | inactive | inactive | inactive | inactive |  |  |  | 
O=C1CCCCCO1 |  | inactive | inactive | inactive | inactive | inactive | inactive | inactive | inactive | inactive | inactive | inactive | inactive | inactive | inactive | inactive | inactive | inactive | inactive | inactive
CCN(CC)CCOC(=O)C1(c2ccccc2)CCCC1 |  | inactive | inactive | inactive | inactive | inactive | inactive | inactive | inactive |  | inactive | inactive | inactive | inactive | inactive | inactive | inactive | inactive | inactive | inactive
O=c1[nH]cnc2ccccc12 |  | inactive | inactive | inactive | inactive | inactive | inactive | inactive | inactive |  | inactive | inactive |  | inactive | inactive | inactive | inactive | inactive | inactive | inactive
CC(=O)c1c(C)c([N+](=O)[O-])c(C(C)(C)C)c([N+](=O)[O-])c1C |  |  | inactive |  |  |  | inactive | inactive | inactive | inactive | inactive | inactive |  | inactive | inactive | inactive |  | inactive | inactive | inactive
O=C1[C@H](CC[C@H](O)c2ccc(F)cc2)[C@@H](c2ccc(O)cc2)N1c1ccc(F)cc1 |  | inactive | inactive | inactive | inactive | inactive | inactive | inactive | inactive |  | inactive | inactive |  | inactive |  | inactive |  | inactive |  | inactive
O=C(O)c1cn(C2CC2)c2cc(Cl)c(F)cc2c1=O |  |  |  |  |  |  |  |  |  |  |  |  |  | inactive | inactive | inactive |  |  | inactive | inactive
COc1ccc2[nH]c(S(=O)Cc3ncc(C)c(OC)c3C)nc2n1 (configuration not stated) |  | inactive | inactive |  | inactive | inactive | inactive | inactive | inactive |  | inactive |  |  | inactive | inactive | inactive |  | inactive | 10.6 µM (active) | inactive
CCN(CC)C(C)CN1c2ccccc2Sc2ccccc21 (configuration not stated) |  | inactive | inactive | inactive | inactive | inactive | inactive | inactive | inactive | inactive | inactive | inactive | inactive |  | inactive | inactive |  |  |  | inactive
CCCCCCCCCC(=O)OCC |  | inactive |  | inactive |  | inactive | inactive | inactive | inactive | inactive | inactive | inactive |  | inactive | inactive | inactive | inactive | inactive | inactive | inactive
CC(C)(C)c1ccc(S)cc1 |  |  | inactive | inactive |  |  | inactive | inactive | inactive | inactive | inactive | inactive | inactive | inactive | inactive | inactive | inactive | inactive |  | 
CCCCCCCC/C=C\CCCCCCCC(N)=O |  |  | inactive |  |  |  | inactive | inactive | inactive | inactive | inactive | inactive |  | inactive | inactive | inactive | inactive | inactive | inactive | inactive
O=S(=O)(O)c1ccc(O)c2ncccc12 |  | inactive | inactive | inactive | inactive | inactive |  | inactive | inactive | inactive | inactive | inactive | inactive | inactive | inactive | inactive |  | inactive |  | 
CC1CCc2cc(F)cc3c(=O)c(C(=O)O)cn1c23 (configuration not stated) |  |  | inactive |  |  |  | inactive |  |  |  | inactive |  |  | inactive | inactive | inactive | inactive | inactive | inactive | inactive
CC(C)NCC(O)c1cc(O)cc(O)c1 (configuration not stated) |  |  | inactive |  |  | inactive | inactive | inactive | inactive | inactive | inactive | inactive | inactive | inactive | inactive | inactive |  |  |  | inactive
Oc1ccc(Sc2ccc(O)cc2)cc1 |  |  | inactive | 18.2 µM [inconclusive] (active) | 0.51 µM (active) | inactive | inactive | inactive | inactive | inactive | inactive | inactive | 16.2 µM (active) |  | inactive | inactive | 51 µM (active) | inactive | 22.8 µM (active) | inactive
Nc1ccc(C(=O)N2CC3CC(CN(Cc4ccccc4)C3)C2)cc1 |  |  |  |  |  |  |  |  |  |  |  |  |  |  | inactive | inactive |  |  | inactive | 
COc1ccc(C(C)=O)cc1 |  |  |  | inactive | 44.6 µM (active) | inactive | inactive | inactive | inactive | inactive | inactive | inactive | inactive | inactive | inactive | inactive | inactive | inactive |  | inactive
COC(Cc1ccccc1)OC |  |  | inactive | inactive |  | inactive | inactive | inactive |  |  | inactive | inactive |  | inactive | inactive | inactive | inactive | inactive | inactive | inactive
CN(C)CC[C@@H](c1ccc(Br)cc1)c1ccccn1 |  | inactive | inactive | inactive | inactive | inactive | inactive |  | inactive | inactive | inactive | inactive | inactive |  | inactive | inactive |  |  |  | inactive

From PubChem BioAssay (Tox21)
